From PubChem
The entries come from a sample that favours hits as a whole.
HT1080 IDH1KD tx: qHTS for induction of synthetic lethality in tumor cells producing 2HG: qHTS for the HT-1080-IDH1KD cell line. AID 686971, 2013. Potency, µM (top dose mostly 46.1 µM), for the others: at the top dose activity, negative = toxicity, usual class: cytotoxic. HT-1080 IDH1 knockdown viability, ATP luminescence, 48 h. actives 2% (n = 360,000);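 note: potency is the fitted concentration of half-maximal effect; 0% = DMSO wells and -100% = cell-free medium wells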
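Using the IDH1-knockdown HT-1080 line run in the same batch and compound series as the NT line, viability after 48 h at 37 °C was determined by CellTiter-Glo luminescence and expressed as % activity.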
ALOX12 inh: Primary qHTS assay for inhibitors of human arachidonate 12S-lipoxygenase (ALOX12): Round 2 | Polyunsaturated fatty acid lipoxygenase ALOX12 (Homo sapiens), P18054 | purified 12hLO, xylenol orange hydroperoxide absorbance | Potency, µM (doses to about 108 µM), without a hit: top-dose activity change, negative = inhibition, usual class: inhibitors | actives 1.1% (n = 580,000); note: potency is the fitted concentration of half-maximal effect
Target sequence (P18054 whole entry, looked up): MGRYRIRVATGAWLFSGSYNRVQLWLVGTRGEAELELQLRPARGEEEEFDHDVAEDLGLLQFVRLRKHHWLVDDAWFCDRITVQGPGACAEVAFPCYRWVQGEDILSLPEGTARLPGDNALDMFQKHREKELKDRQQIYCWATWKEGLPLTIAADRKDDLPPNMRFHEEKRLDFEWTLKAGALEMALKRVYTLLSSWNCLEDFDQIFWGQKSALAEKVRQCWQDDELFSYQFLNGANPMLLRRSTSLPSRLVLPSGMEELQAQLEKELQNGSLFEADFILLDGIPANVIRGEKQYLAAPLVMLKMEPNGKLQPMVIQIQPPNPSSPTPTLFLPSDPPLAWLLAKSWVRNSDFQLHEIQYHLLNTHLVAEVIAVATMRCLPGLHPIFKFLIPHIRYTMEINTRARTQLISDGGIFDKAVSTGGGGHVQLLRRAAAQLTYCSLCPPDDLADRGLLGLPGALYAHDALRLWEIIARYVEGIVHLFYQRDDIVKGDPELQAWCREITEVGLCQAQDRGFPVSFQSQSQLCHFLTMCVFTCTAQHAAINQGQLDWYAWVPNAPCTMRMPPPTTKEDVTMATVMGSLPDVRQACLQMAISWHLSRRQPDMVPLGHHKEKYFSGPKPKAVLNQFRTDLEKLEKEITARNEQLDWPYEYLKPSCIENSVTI
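Purified human 12hLO at 150 nM in 25 mM Hepes, 0.01% Triton X-100, pH 7.0, preincubated 15 min at room temperature with compound. Reaction started with 40 uM arachidonic acid, 30 min at room temperature. Hydroperoxide measured by Fe-xylenol orange, 573/405 nm absorbance ratio.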
TDP1 cell noCPT: qHTS for Inhibitors of human tyrosyl-DNA phosphodiesterase 1 (TDP1): qHTS in cells in absence of CPT; DT40 Tdp1-/- hTDP1 cells, no CPT, ATP luminescence, 48 h; Potency, µM (doses to about 46.2 µM), for inactives: top-dose activity change, negative = growth inhibition, actives largely listed as inhibitors; actives 15% (n = 420,000); AID 686978, 2013; note: potency is the fitted concentration of half-maximal effect; nearly all actives have a fitted effect of over 55% in size
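Seeded 400 DT40-hTDP1 cells/well (vehicle DMSO, no 20 nM CPT); pinned compounds; ≥48 hr at 37 °C; CellTiter-Glo luminescence as viability measure.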
HT1080-NT tox: qHTS for induction of synthetic lethality in tumor cells producing 2HG: qHTS for the HT-1080-NT fibrosarcoma cell line; Potency, µM (series often up to 46.1 µM), inactives show top-dose activity, negative = less viability, actives largely listed as cytotoxic; AID 686970, 2013; HT-1080-NT fibrosarcoma viability, CellTiter-Glo ATP luminescence, 48 h; actives 1.6% (n = 360,000);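 note: NT is the 2HG producing partner of a matched IDH1 knockdown line; potency is the fitted concentration of half-maximal effect; 0% = DMSO-treated cells and -100% = media-only wells without cells; nearly all actives have a fitted effect of over 55% in size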
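HT-1080-NT fibrosarcoma cells (2HG-overproducing), 750 cells/well in RPMI with 5% FBS, dosed after 2 h and incubated 48 h at 37C. CellTiter-Glo luminescence normalized to DMSO and no-cell wells; concentration-response curves fitted and classed.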
IL1B secr inh: qHTS for Inhibitors of Inflammasome Signaling: IL-1-beta AlphaLISA Primary Screen | THP-1 LPS/ATP IL-1B secretion, AlphaLISA, 16 h; stronger effect = lower value | activity change, % at 57.5 µM | actives 4.7% (n = 360,000); in the data active = activity change below about -50%; inconclusive = mostly about -30% to -49%
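Secreted IL-1B measured by AlphaLISA bead assay after 16 h compound exposure of THP-1 cells; compounds (final up to 57.5 uM) added 1 h before LPS (250 ng/mL) and ATP (1.25 mM) stimulation; lower signal means less secretion.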
DT40 TDP1 CPT: qHTS for Inhibitors of human tyrosyl-DNA phosphodiesterase 1 (TDP1): qHTS in cells in presence of CPT | chicken DT40 Tdp1-/-;hTDP1 cells + 20 nM CPT, ATP luminescence, 48 h | Potency, µM (titrated, usually from 46.2 µM), for the others: at the highest dose activity change, negative = growth inhibition, actives largely listed as inhibitors | actives 12% (n = 420,000) | AID 686979, 2013; note: potency is the fitted concentration of half-maximal effect; nearly all actives have a fitted effect of over 55% in size
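Chicken DT40 Tdp1-/- cells stably complemented with human TDP1 were seeded at 400 cells/well in medium containing 20 nM camptothecin, exposed to pin-transferred compounds, and grown at 37 °C for at least 48 hr. Viability was read as ATP luminescence.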
The depositor's hits bear a star; i = inactive; ? = inconclusive; . = no result shown; ! = repeats disagree; [ ] = remark or other dose. Unless noted, calls come from the whole dose curve; as a rule, active = well fitted curve in the direction sought with a large enough effect; inconclusive = small, poorly fitted or top-dose-only effect, or another doubt; inactive = no such curve, though single readings can be large; an effect the other way counts as inactive or inconclusive. Unless noted, % is set by controls: 0 for no effect and ±100 for the full control effect.

SMILES	HT1080 IDH1KD tx	ALOX12 inh	TDP1 cell noCPT	HT1080-NT tox	IL1B secr inh	DT40 TDP1 CPT
CCOC(=O)C1CCN(c2c([N+](=O)[O-])c(C(Cl)Cl)nn2-c2ccccc2)CC1	17%	-15%	?	4%	-16	?
O=C(NCC(c1ccc(Cl)cc1)N1CCCCC1)c1ccc(F)cc1 (stereo unspecified)	.	?	13µM*	.	.	13µM*
COc1ccc(/C=C2/SC(=O)NC2=O)cc1	-9%	-22%	-26%	-9%	-29	?
O=C(Nc1c(NCc2ccccc2)c2ccccc2oc1=O)c1ccc(Br)o1	.	-69%	.	.	.	.
COc1ccc(OC)c(S(=O)(=O)N(C)CC(=O)Nc2ccccc2OC)c1	4%	?	?	20%	5	-6%
Cc1noc(/C=C/c2cccs2)c1S(=O)(=O)N1CCC(C(=O)Nc2ccc(F)c(Cl)c2)CC1	.	?	15µM*	.	.	13µM*
Cc1ccc(NC(=O)Cn2nc3n(c2=O)CCCCC3)cc1F	.	55%	.	.	.	.
O=C(Nc1ccc(Cc2ccncc2)cc1)c1ccc([N+](=O)[O-])o1	5.2µM*	21%	?	3.7µM*	-96*	?
COc1ccc(-c2nc(C(C)C)nc3c2CN([S+](=O)([O-])c2c(C)noc2C)CC3)cc1	.	20%	.	.	.	.
Cc1ccc2cc(CNCc3cccc4ccccc34)c(N3CCC(O)CC3)nc2c1	.	10%	-29%	.	.	-2%[9.04 µM]
CC(=O)Nc1ccc(/C(C)=N/NC(=O)c2ccc(F)cc2)cc1	-6%	29%	-21%	0%	-15	10%
COCCN(Cc1cn[nH]c1-c1ccc2cc(OC)ccc2c1)C(C)C	-1%	31%	2%	-2%	-9	-2%
Cc1nn(-c2ccccc2)c2c1C1(C(=O)N(C)c3ccccc31)C(C#N)=C(N)O2 (stereo unspecified)	2%	?	?	2%	11	16µM*
CCCCn1c(=NC(C)=O)c(C#N)cc2c(=O)n3cccc(C)c3nc21	-4%	-3%	18µM*	4%	60	-29%
CN=c1scc(C)n1/N=C/c1ccc(O)cc1O	-20%	6%	?	-14%	-3	?
N/C(=N\c1nc2c(c(=O)[nH]1)CCCC2)Nc1ccccc1	0%	0%[57.4 µM]	?	-2%	6	-27%
COCCNC(=O)CC[C@]12CC[C@](C)(O)C[C@H]1C(C)(C)C[C@@H]2NC(=O)Cc1cccs1	.	26%	.	.	.	.
O=C(NCc1ccncc1)c1cc2cc(Cl)ccc2[nH]1	.	17%	.	.	.	.
CCc1ccc(NC2=CC(=O)C(=O)c3ccccc32)cc1	-3%	?	2.9µM*	-3%	-87*	2.3µM*
CCOc1ccc2[nH]c(=O)c(CN(Cc3cccs3)C(CC)c3nnnn3C(C)(C)CC)cc2c1 (stereo unspecified)	?	3%	18µM*	?	?	21µM*
COc1ccccc1Nc1c2c(nc3ccc(NC(=O)c4ccc(OC)c(OC)c4)cc13)CCCC2	.	?	15µM*	.	.	23µM*
Cc1ccccc1Cc1c(C)nc2nc(SCC(=O)NCCc3ccc(Cl)cc3)nn2c1C	.	-7%	?	.	.	16µM*
CNC(=O)[C@@H]1CN(S(=O)(=O)c2ccc(C#N)cc2)C[C@H]1COC	.	16%	.	.	.	.
C[C@@H](NCc1ccccc1)c1onc(-c2ccc(F)cc2)c1C(=O)O	.	-1%[176 µM]	.	.	.	.
O=C(NCCc1ccccc1)c1ccc2nc(N3CCOCC3)sc2c1	4%	-4%	?	-2%	8	-7%
SMILES	HT1080 IDH1KD tx	ALOX12 inh	TDP1 cell noCPT	HT1080-NT tox	IL1B secr inh	DT40 TDP1 CPT
CN(Cc1ccccc1)Cc1nc2c(c(=O)n(C)c(=O)n2C)n1Cc1ccccc1Cl	-1%	1%	12µM*	-25%	-7	26µM*
COc1ccc(CN(C(=O)c2ccco2)c2ccc(C)c(C)c2)cc1	21µM*	1%	?	?	23	?
COCc1noc([C@@H]2CN(Cc3ccccc3F)C[C@H]2COC)n1	.	31%	.	.	.	.
Cc1nn(C2CCS(=O)(=O)C2)c(Cl)c1/C=C/C(=O)OCC(=O)c1c[nH]c2ccccc12 (stereo unspecified)	0%	-3%	?	-5%	-14	?
Cc1cc(C(=O)CSc2nc3ccccc3[nH]2)c(C)n1Cc1ccco1	?	-7%	5.8µM*	?	-18	8.2µM*
CC1C=CCC2C(=O)N(c3cccc(C(=O)NCc4ccccc4)c3)C(=O)C12 (stereo unspecified)	5%	32µM*	5%	11%	6	-5%
COc1ccccc1N1CCN(c2nc(CNC(=O)c3ccccc3F)nc3ccccc23)CC1	.	4%	8.2µM*	.	.	?
CCOC(=O)C1(CCOc2ccccc2)CCN(Cc2cccn2-c2cccnc2)CC1	-13%	-9%	?	-22%	?	?
CCCCCCCCn1c(=O)c(C(=O)OC)c(N)c2ccccc21	16µM*	40%	3.3µM*	21µM*	-95*	1.3µM*
Cc1ccnc(NC(=O)C2CCN(S(=O)(=O)c3ccc(C)c(C)c3)CC2)c1	-12%	-20%	-20%	-21%	-84*	-4%
CCCN(C)C(=O)CC1COCCN1C(=O)Nc1cccc(SC)c1 (stereo unspecified)	.	-25%	.	.	.	.
O=C(/C=C/c1ccc(Cl)cc1Cl)N(Cc1ccc(Cl)cc1)C1CCS(=O)(=O)C1 (stereo unspecified)	-3%	-20%	16µM*	0%	0	?
O=C(NCc1cccc(F)c1)c1ccc2nc(CCc3ccccc3)oc2c1	.	-4%	?	.	.	21µM*
Cc1ccc(-c2cn3c(n2)CO[C@@H](CNCc2ccc(Cl)cc2)C3)cc1	.	13µM*	.	.	.	.
CC1=NN(C2=NS(=O)(=O)c3ccccc32)C(C)(O)C1 (stereo unspecified)	4%	0%	0.37µM*	2%	21	0.41µM*
